Common to all, as to assay: yeast three-hybrid, YBZ-1, SC-Leu-His + 0.5 mM 3-AT, 4 days
Holding throughout (settings): tags: N-Gal4 AD-HA kept; label: inside an RPR1-promoter hybrid RNA with tandem MS2 sites; ssRNA

In one assay the target is PUM1 PUF domain R4-LRC (Homo sapiens, UniProt Q14671 828-1176, N971L;H972R;Q975C). Put shortly: (§1)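 The interaction score is the log change in how often each variant appears, from input to selection. Frequencies came from PCR-amplified, Illumina-sequenced repeat regions of Pumilio-1 PUF domain libraries grown in strain YBZ-1 (LexA–MS2 coat fusion, HIS3 reporter) alongside matching RNA elements. Input plates were SC-Leu and selection plates were SC-Leu-His + 0.5 mM 3-AT, each for four days, and the log2 calculation used a pseudocount of 1 where a variant was absent.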

The target of the next assay is PUM1 PUF domain R8-IYR (Homo sapiens, UniProt Q14671 828-1176, N1122I;Q1126R). Put shortly:
as §1

A further assay has as its target PUM1 PUF domain R5-RFC (Homo sapiens, UniProt Q14671 828-1176, C1007R;R1008F;Q1011C). Put shortly: as §1
A further assay has as its target T1, PUM1 PUF domain R6-RFV (Homo sapiens, UniProt Q14671 828-1176, N1043R;Y1044F;Q1047V).
T1 sequence: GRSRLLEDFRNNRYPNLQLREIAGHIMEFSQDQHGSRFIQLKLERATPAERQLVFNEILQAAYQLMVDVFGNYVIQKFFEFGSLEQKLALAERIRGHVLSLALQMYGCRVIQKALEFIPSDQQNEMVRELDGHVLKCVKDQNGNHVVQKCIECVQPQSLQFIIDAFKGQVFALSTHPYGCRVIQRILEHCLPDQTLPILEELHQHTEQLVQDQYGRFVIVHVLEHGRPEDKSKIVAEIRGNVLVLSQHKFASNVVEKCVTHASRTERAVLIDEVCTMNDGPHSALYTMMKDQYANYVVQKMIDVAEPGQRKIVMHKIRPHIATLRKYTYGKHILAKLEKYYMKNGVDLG
Put shortly:
as §1

In a further assay the target is PUM1 PUF domain R3-CNE (Homo sapiens, UniProt Q14671 828-1176, R936N;Q939E). An outline of the steps:
as §1

In another assay the target is PUM1 PUF domain R5-KRH (Homo sapiens, UniProt Q14671 828-1176, C1007K;Q1011H). Put shortly:
as §1

For a further assay, the target named is PUM1 PUF domain R3-TQE (Homo sapiens, UniProt Q14671 828-1176, C935T;R936Q;Q939E). An outline of the steps: as §1
The target in a further assay is PUM1 PUF domain R7-RSC (Homo sapiens, UniProt Q14671 828-1176, S1079R;N1080S;E1083C). Put shortly: as §1
The next assay deals with PUM1 PUF domain R4-EYR (Homo sapiens, UniProt Q14671 828-1176, N971E;H972Y;Q975R). An outline of the steps:
as §1

As for “GGCUAGAACUAGUGGAUCCCCCGGCGCCCGGCGGCUCGAGCCCGGGUAAGUGUAAAUAGUCUGCAUGCCGCCGGGCGCCAUGCCUGCAGGUCGACUCUAGAAAACAUG”, the binding signal with PUM1 PUF domain R4-LRC is 4.01 log2 enrichment (interaction score); in the assay with PUM1 PUF domain R8-IYR, 4.7 log2 enrichment (interaction score); with PUM1 PUF domain R5-RFC, 3.35 log2 enrichment (interaction score); in the assay with PUM1 PUF domain R6-RFV it was 3.56 log2 enrichment (interaction score); in the assay with PUM1 PUF domain R3-CNE it was 2.27 log2 enrichment (interaction score).

As to “GGCUAGAACUAGUGGAUCCCCCGGCGCCCGGCGGCUCGAGCCCGGGUAAGCGUAAAUAGUCUGCAUGCCGCCGGGCGCCAUGCCUGCAGGUCGACUCUAGAAAACAUG”, the binding signal with PUM1 PUF domain R8-IYR is 6.47 log2 enrichment (interaction score).

For the sequence “GGCUAGAACUAGUGGAUCCCCCGGCGCCCGGCGGCUCGAGCCCGGGUAAGUGUCAAUAGUCUGCAUGCCGCCGGGCGCCAUGCCUGCAGGUCGACUCUAGAAAACAUG”, the binding signal with PUM1 PUF domain R5-KRH is 4.38 log2 enrichment (interaction score); with PUM1 PUF domain R5-RFC it was 5.11 log2 enrichment (interaction score).

In the case of “GGCUAGAACUAGUGGAUCCCCCGGCGCCCGGCGGCUCGAGCCCGGGUAAGUGUAAGUAGUCUGCAUGCCGCCGGGCGCCAUGCCUGCAGGUCGACUCUAGAAAACAUG”, the binding signal in the assay with PUM1 PUF domain R3-CNE was 3.08 log2 enrichment (interaction score); in the assay with PUM1 PUF domain R3-TQE, 2.29 log2 enrichment (interaction score).

For the sequence “GGCUAGAACUAGUGGAUCCCCCGGCGCCCGGCGGCUCGAGCCCGGGUAAGUCUAAAUAGUCUGCAUGCCGCCGGGCGCCAUGCCUGCAGGUCGACUCUAGAAAACAUG”, the binding signal with PUM1 PUF domain R7-RSC was 2.75 log2 enrichment (interaction score).

For “GGCUAGAACUAGUGGAUCCCCCGGCGCCCGGCGGCUCGAGCCCGGGUAAGUGUACAUAGUCUGCAUGCCGCCGGGCGCCAUGCCUGCAGGUCGACUCUAGAAAACAUG”, the binding signal with PUM1 PUF domain R4-EYR was 1.63 log2 enrichment (interaction score).

For “GGCUAGAACUAGUGGAUCCCCCGGCGCCCGGCGGCUCGAGCCCGGGUAAGUGUAUAUAGUCUGCAUGCCGCCGGGCGCCAUGCCUGCAGGUCGACUCUAGAAAACAUG”, the binding signal with PUM1 PUF domain R4-EYR is 3.63 log2 enrichment (interaction score).

The record behind these values is paper PMC8384837, “Expanding the binding specificity for RNA recognition by a PUF domain”.
